The source made the active and inactive calls. Unless noted, the rule behind the calls is not given here.
Experiments:
[1] = A549 cell viability effects, profiling panel, calcein-AM fluorescence, 48 h, basal (AID 1162); conditions: higher = more signal; note: test concentration not given here
[2] = adipocyte viability effects, profiling panel, cell-based, 3T3-L1 adipocytes, calcein-AM fluorescence, 48 h, basal (AID 1163); conditions: 3T3-L1 adipocytes viability, higher = more signal; note: test concentration not given here
[3] = HepG2 cell viability effects, profiling panel, calcein-AM fluorescence, 48 h, basal (AID 1164); conditions: higher = more signal; note: test concentration not given here
[4] = MM1S cell viability effects, profiling panel, calcein-AM fluorescence, 48 h, basal (AID 1165); conditions: higher = more signal;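 note: viability of MM1S multiple myeloma cells under basal unstimulated conditions; test concentration not given here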
[5] = basal RPMI8226 viability, no added stimulus, profiling panel, cell-based, calcein-AM fluorescence, 48 h, PK04 Diversity Set (AID 1166); conditions: RPMI8226 myeloma viability, higher = more signal;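 note: cells grown under basal conditions without added stimulus; test concentration not given here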
[6] = basal HepG2 mitochondrial membrane potential changes, profiling panel, cell-based, JC-1 fluorescence, 24 h, 100 nL compound (AID 1167); conditions: higher = more signal; note: test concentration not given here
[7] = basal 3T3-L1 adipocyte mitochondrial potential changes, profiling panel, cell-based, JC-1 fluorescence, 3T3-L1 adipocytes, 24 h, 100 nL compound (AID 1168); conditions: JC-1 mitochondrial fluorescence, higher = more signal, called active from +8 up or from −8 down; note: test concentration not given here
[8] = basal RPMI8226 mitochondrial membrane potential changes, profiling panel, cell-based, JC-1 fluorescence, 24 h, 100 nL compound (AID 1169); conditions: RPMI8226 myeloma, JC-1 mitochondrial potential fluorescence, higher = more signal; note: test concentration not given here
[9] = basal MM1S mitochondrial membrane potential changes, profiling panel, cell-based, JC-1 fluorescence, 24 h, 100 nL compound (AID 1170); conditions: higher = more signal; note: test concentration not given here
[10] = A549 lung cancer cell viability effects, profiling panel, resazurin fluorescence, 24 h, PK04 Diversity Set (AID 1171); conditions: higher = more signal, called active from +8 up or from −8 down; note: test concentration not given here
[11] = HepG2 liver cancer cell viability effects, profiling panel, resazurin fluorescence, 24 h, PK04 Diversity Set (AID 1172); conditions: higher = more signal; note: test concentration not given here
[12] = basal S. cerevisiae growth modulation, no modifier, primary screen, OD600, strain BY4716, 24 h, basal condition (AID 1173); conditions: OD600, 24 h, higher = more signal, called active from +8 up or from −8 down
[13] = MM1S myeloma cell viability, profiling panel, resazurin fluorescence, basal, 24 h, PK04 Diversity Set (AID 1174); conditions: higher = more signal, called active from +8 up or from −8 down;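 note: MM1S multiple myeloma cell line; test concentration not given here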
[14] = biological target: Dihydroorotate dehydrogenase (quinone), mitochondrial (Plasmodium falciparum (isolate 3D7)) (UniProt Q08210); assay: PfDHODH enzyme inhibitors, primary screen, biochemical, C-terminal His tag, absorbance 600 nm (AID 1175); conditions: DCIP absorbance 600 nm, higher = more signal, called active from +8 up or from −8 down;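 note: recombinant parasite enzyme with a five histidine tag at its C terminus; test concentration not given here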
Sequence of Dihydroorotate dehydrogenase (quinone), mitochondrial (Plasmodium falciparum (isolate 3D7)) (Q08210 whole entry, looked up): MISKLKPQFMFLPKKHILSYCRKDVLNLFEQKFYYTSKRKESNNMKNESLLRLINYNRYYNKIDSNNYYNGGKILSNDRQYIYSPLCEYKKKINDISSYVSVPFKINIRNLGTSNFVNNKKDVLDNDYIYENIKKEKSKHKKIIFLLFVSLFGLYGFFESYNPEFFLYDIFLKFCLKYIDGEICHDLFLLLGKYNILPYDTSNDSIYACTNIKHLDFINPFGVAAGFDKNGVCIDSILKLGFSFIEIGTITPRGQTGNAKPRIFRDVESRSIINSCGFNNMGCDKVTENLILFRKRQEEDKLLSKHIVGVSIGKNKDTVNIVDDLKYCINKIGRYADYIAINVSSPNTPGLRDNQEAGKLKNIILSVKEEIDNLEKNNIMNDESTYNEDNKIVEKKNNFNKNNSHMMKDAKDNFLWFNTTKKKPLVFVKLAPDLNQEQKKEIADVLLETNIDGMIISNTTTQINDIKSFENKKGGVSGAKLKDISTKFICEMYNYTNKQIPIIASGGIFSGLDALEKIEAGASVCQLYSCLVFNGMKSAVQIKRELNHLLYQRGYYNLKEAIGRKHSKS

[15] = P. aeruginosa biofilm formation inhibitors, primary screen, strain PAO1, LB-PBS medium, absorbance 600 nm (AID 1176); note: test concentration not given here; conditions: P. aeruginosa PAO1 growth/biofilm, A600, 12 h; higher = more signal
[16] = S. cerevisiae RM11-1a growth modifiers, primary screen, strain RM11-1a, OD600, basal, 24 h (AID 1177); conditions: OD600, 24 h, higher = more signal, called active from +8 up or from −8 down;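 note: cultures grown under basal conditions with no added stressor; test concentration not given here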
[17] = E. coli acrAB mutant growth effects, primary screen, E. coli filamentation inducers, strain DRC39, OD650, 24 h (AID 1178); conditions: higher = more signal, called active from +8 up or from −8 down;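 note: growth measured as culture turbidity by optical density at 650 nm; test concentration not given here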
[18] = E. coli acrAB mutant growth effects, primary screen, E. coli filamentation inducers, strain DRC39, OD650, 48 h (AID 1179);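 note: screen aims at cell division blockers that make cells filament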; conditions: E. coli DRC39 delta-acrAB growth, higher = more signal, called active from +8 up or from −8 down
[19] = RPMI8226 myeloma cell viability, profiling panel, resazurin fluorescence, basal, 24 h, PK04 Diversity Set (AID 1180); conditions: higher = more signal;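 note: RPMI8826 multiple myeloma cell line at 5000 cells per well; test concentration not given here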
[20] = biological target: E3 ubiquitin-protein ligase XIAP (Homo sapiens) (UniProt P98170); assay: XIAP binders, primary screen, biophysical, small-molecule microarray, fluorescence 635 nm (AID 1181); conditions: small-molecule microarray binding, higher = more signal;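 note: score merges 667 nm emission and signal to noise over triplicate slides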
Sequence of E3 ubiquitin-protein ligase XIAP (Homo sapiens) (P98170 whole entry, looked up): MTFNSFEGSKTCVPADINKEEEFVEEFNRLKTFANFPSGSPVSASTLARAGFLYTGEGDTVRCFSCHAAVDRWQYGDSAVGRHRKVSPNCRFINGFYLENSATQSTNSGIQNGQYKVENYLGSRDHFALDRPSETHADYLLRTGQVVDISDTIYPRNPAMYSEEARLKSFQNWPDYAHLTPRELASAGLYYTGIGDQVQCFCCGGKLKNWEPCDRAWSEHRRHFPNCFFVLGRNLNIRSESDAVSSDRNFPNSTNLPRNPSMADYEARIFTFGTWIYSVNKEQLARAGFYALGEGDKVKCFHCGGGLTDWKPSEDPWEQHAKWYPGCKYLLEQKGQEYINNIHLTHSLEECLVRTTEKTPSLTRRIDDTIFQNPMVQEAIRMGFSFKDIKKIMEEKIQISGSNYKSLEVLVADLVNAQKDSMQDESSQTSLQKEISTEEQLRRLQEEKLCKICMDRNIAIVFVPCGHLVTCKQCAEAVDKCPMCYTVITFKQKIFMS

SMILES | z-score [1] | z-score [2] | z-score [3] | z-score [4] | z-score [5] | z-score [6] | z-score [7] | z-score [8] | z-score [9] | z-score [10] | z-score [11] | z-score [12] | z-score [13] | composite z-score [14] | z-score [15] | z-score [16] | z-score [17] | z-score [18] | z-score [19] | composite z-score [20]
CN1C(=O)C2C=CC(C(O)c3ccc(-c4ccccc4)s3)N(N(c3ccccc3)c3ccccc3)C2C1=O (stereo not given) | 0.281 | -0.905 | 0.391 | -0.616 | 0.275 | 0.748 | -1.98 (inactive) | -1.05 | -0.434 | -0.434 (inactive) | -0.748 | -0.215 (inactive) | -0.609 (inactive) | -0.585 (inactive) | 1.23 (inactive) | 0.512 (inactive) | -0.554 (inactive) | -0.24 (inactive) | -0.109 | 0.174
CC(C)N1C(=O)[C@@]2(Cc3ccccc31)c1ccccc1C(=O)N(C1CCCCC1)[C@H]2c1ccc(CO)cc1 | -0.0998 | 0.0621 | -0.775 | -0.546 | 0.0484 | 0.095 | 0.327 (inactive) | 0.378 | -1.79 | 2.32 (inactive) | 2.02 | -0.536 (inactive) | 0.843 (inactive) | -18.9 (active) | -0.255 (inactive) | -0.719 (inactive) | 0.589 (inactive) | 0.443 (inactive) | 0.917 | -0.209
COC(=O)[C@@]1(Cc2ccccc2)[C@H]2c3cc(C(=O)N(C)C)n(CCSCCO)c3C[C@H]2CN1C(=O)c1ccccc1 | 0.571 | -0.0167 | -0.0301 | -0.614 | -0.933 | -1.37 | -0.728 (inactive) | 0.354 | -0.229 | 0.0392 (inactive) | -0.821 | 0.319 (inactive) | -0.345 (inactive) | -0.394 (inactive) | 0.15 (inactive) | 0.152 (inactive) | -0.976 (inactive) | -0.68 (inactive) | -0.151 | 0.212
CCC(CC)C(O)C1C=CC2C(=O)N(C)C(=O)C2N1Nc1ccccc1 (stereo not given) | 0.095 | -1.07 | 0.597 | -0.299 | -0.469 | -0.843 | -0.83 (inactive) | -0.802 | 0.0765 | 0.78 (inactive) | -0.138 | -0.692 (inactive) | -0.193 (inactive) | -0.546 (inactive) | 1.12 (inactive) | -0.0874 (inactive) | -0.53 (inactive) | -0.662 (inactive) | 0.257 | 0.661
COc1ccc(COC2OC[C@]3(C)[C@H]4C5=C(CN3C(=O)OC(C)(C)C)[C@H](C)C(CO)C(CO)C5CC[C@@H]24)cc1 (stereo not given in full) | -0.963 | 0.627 | -0.0917 | 0.0355 | -1.17 | 1.24 | -0.685 (inactive) | 0.429 | 0.0993 | -1.34 (inactive) | -0.987 | 0.455 (inactive) | -2.38 (inactive) | -0.124 (inactive) | 1.03 (inactive) | 0.903 (inactive) | -0.806 (inactive) | -1.6 (inactive) | -1.19 | -0.02
CCCCCN1CC=CC23O[C@@H]4/C=C\CCCOC(=O)C4[C@H]2C(=O)N(C(CO)C(C)C)[C@@H]3C1=O (stereo not given in full) | -0.436 | 0.737 | -1.05 | 0.693 | 0.108 | -0.335 | -0.0791 (inactive) | 0.0204 | -0.407 | 0.534 (inactive) | 1.05 | 0.367 (inactive) | 0.641 (inactive) | -2.08 (inactive) | -0.124 (inactive) | 0.226 (inactive) | 0.299 (inactive) | 0.0539 (inactive) | 0.574 | 0.177
NCCCCCNC(=O)[C@@H]1C[C@@H]2C(=O)N[C@@H](Cc3ccccc3)C(=O)N2[C@@H]1c1cccc(OCCO)c1 | -0.349 | 0.512 | -0.442 | 0.143 | -0.371 | -1.04 | -0.684 (inactive) | -0.0752 | 0.894 | -0.403 (inactive) | -0.837 | 1.04 (inactive) | -0.104 (inactive) | 0.251 (inactive) | 0.174 (inactive) | 0.606 (inactive) | -0.297 (inactive) | -0.457 (inactive) | -0.603 | 0.416
O=C1OCCC/C=C\[C@H]2OC34C=CCN(c5ccc6ccccc6c5)C(=O)[C@H]3N(CCCCCCO)C(=O)[C@@H]4C12 (stereo not given in full) | 1.21 | 0.817 | 2 | 1.92 | 0.254 | 1.02 | 0.4 (inactive) | -0.967 | -0.257 | -0.0595 (inactive) | -0.156 | -1.28 (inactive) | 0.241 (inactive) | -1.97 (inactive) | 0.481 (inactive) | -1.49 (inactive) | 0.374 (inactive) | 1.01 (inactive) | 0.152 | 0.115
